# Hit rate of the full screen: of about 310,000 compounds, about 14,000 (4.5%) showed an effect of 50% or more. The effect is printed as a negative number. The list comes from a sample in which strong results are over-represented; it also holds similar structures and randomly drawn compounds.
# Biological target: human ether-à-go-go-related gene (hERG) potassium channel (human, UniProt Q12809)
# Experiment: primary screen, population patch clamp on CHO cells stably expressing hERG; higher = less effect of the substance
# 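Also: peak tail current of the secondary pulse compared with the same well before compound.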
# human ether-à-go-go-related gene (hERG) potassium channel, sequence (Q12809 whole entry, looked up): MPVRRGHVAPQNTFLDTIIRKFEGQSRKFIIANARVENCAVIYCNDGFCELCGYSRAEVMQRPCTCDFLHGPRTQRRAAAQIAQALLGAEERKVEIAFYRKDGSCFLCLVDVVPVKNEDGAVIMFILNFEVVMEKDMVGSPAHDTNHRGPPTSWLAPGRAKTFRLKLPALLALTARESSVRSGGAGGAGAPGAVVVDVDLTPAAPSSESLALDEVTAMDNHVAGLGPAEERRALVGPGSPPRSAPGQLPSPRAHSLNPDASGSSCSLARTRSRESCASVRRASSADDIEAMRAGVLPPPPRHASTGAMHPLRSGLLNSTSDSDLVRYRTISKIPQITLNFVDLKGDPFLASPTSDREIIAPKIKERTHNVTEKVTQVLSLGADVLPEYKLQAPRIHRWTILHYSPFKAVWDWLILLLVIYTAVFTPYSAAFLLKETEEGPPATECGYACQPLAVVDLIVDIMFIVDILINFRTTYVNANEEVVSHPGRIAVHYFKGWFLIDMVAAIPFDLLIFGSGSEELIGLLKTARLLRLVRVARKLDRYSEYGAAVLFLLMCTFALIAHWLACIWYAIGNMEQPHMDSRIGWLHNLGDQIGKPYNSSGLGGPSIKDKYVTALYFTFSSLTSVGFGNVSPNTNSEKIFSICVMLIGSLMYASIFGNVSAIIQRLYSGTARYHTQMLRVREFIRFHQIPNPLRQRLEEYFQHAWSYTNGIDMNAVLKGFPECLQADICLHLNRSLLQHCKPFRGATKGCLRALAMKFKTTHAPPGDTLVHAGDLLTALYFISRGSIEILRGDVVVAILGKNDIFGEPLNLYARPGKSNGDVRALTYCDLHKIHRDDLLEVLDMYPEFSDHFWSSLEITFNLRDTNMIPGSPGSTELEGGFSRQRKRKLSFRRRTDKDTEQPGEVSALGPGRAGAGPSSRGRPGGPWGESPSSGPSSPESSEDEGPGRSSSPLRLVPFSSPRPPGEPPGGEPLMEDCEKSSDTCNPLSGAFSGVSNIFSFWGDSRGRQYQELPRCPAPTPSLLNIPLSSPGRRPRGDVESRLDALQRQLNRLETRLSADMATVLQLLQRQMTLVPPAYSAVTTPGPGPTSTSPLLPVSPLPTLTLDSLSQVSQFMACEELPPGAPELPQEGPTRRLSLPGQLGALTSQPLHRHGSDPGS
row,SMILES,"hERG current change (%, negative = inhibition) at 10uM"
1,CC(=O)c1cnc2nc(SCc3ccccc3)nn2c1C,0.852%
2,Clc1nc2sccn2c1/C=N/n1cnc2ccccc21,-10%
3,COc1ccc(CC(=O)Nc2ccc(-c3csc(C)n3)cc2)cc1,7.89%
4,O=[N+]([O-])c1cc([N+](=O)[O-])c2nonc2c1Nc1ccc(O)cc1,-56.9%
5,CCCC(=O)N1CCN(c2nc3ccc(Br)cc3s2)CC1,-71%
6,Cc1ccccc1-c1noc(-c2ccc(Cl)cc2)n1,25.1%
7,Clc1ccc(CSc2nnc(-c3ccccn3)n2Cc2ccco2)c(Cl)c1,-5.15%
8,O=C(NCC(c1ccco1)N1CCCC1)c1cn(Cc2ccccc2)nc1-c1ccccc1 (stereo not shown),-58.5%
9,CCCC(CCC(=O)Nc1cccc([N+](=O)[O-])c1)C(=O)O (stereo not shown),-0.0899%
10,Cl.O=C(CN1CCN(C2CCCCC2)CC1)Nc1ccc(Br)cc1,-70%
11,C=CCNC(=S)N/N=C(\C)c1cccnc1,0.787%
12,COc1ccc([C@H]2CC(=O)C=C(c3ccnc4ccc(Cl)cc34)C2)cc1,-57.6%
13,Cc1c(Br)cc(C(=O)N2CCCC2)c(C)c1C,0.525%
14,O=C(CN1CCN(CC(=O)Nc2ccc(Cl)cc2)CC1)Nc1ccc(F)cc1,-76.9%
15,Cc1ccc(CNC(=O)c2ccc(Cn3nc(C)cc3C)o2)cc1,-19.1%
16,O=C(Nc1ccc(NC(=O)C2CC2)nc1)c1cccs1,14%
17,CCOC(=O)C1CCCCN1C(=O)CCc1c(C)nc2ncnn2c1C (stereo not shown),1.42%
18,O=C(CCCOc1ccccc1)Nc1cccc(C(=O)O)c1,12.6%
19,O=C(c1ccc2ccccc2c1)N1CCN(c2ccc(C(F)(F)F)cn2)CC1,-2%
20,CCOC(=O)c1cccc(NC(=O)C2CCCO2)c1 (stereo not shown),4.7%
21,CCc1nn(C(C)C(=O)N2CCN(c3ccccc3)CC2)c(=O)c2cc3occc3n12 (stereo not shown),-25.3%

row,SMILES,"hERG current change (%, negative = inhibition) at 10uM"
1,CCOC(=O)N1CCN(C(=O)/C(=C/c2ccccc2OC)NC(=O)c2ccccc2)CC1,-37.9%
2,O=C(Cc1ccc(F)cc1)NC1CCS(=O)(=O)C1 (stereo not shown),9.36%
3,C/C(=N\NC(=O)c1ccc2c(c1)OCO2)c1ccc(O)cc1,13.1%
4,CN(CC(=O)Nc1cccc(F)c1)CC(=O)N(C)CC(=O)Nc1ccccc1Br,-13.7%
5,Cc1ccc(-c2nc(NCCN(C)C)c3ccccc3n2)cc1,-44.9%
6,CCn1cc(CNC(=O)C2CCC(=O)N(Cc3ccccc3F)C2)cn1 (stereo not shown),8.25%
7,COc1ccccc1NC(=O)CSc1ncn(-c2ccccc2)n1,-41.1%
8,Cc1ccc(OCCCC(=O)Nc2ccc(Br)cc2)cc1,17.2%
9,CCOC(=O)CNC(=O)CSc1nnc(Cn2cnc3ccccc32)n1C,-0.389%
10,CCOCCc1nnc(NC(=O)C2CC(=O)N(c3ccc(OCC)cc3)C2)s1 (stereo not shown),-18.1%
11,COc1ccccc1Cn1c(=S)[nH]c2ccccc2c1=O,32.7%
12,COc1ccc(NCc2nnc(SCC(=O)Nc3nc(-c4ccccc4)cs3)n2-c2ccccc2)cc1,13%
13,O=[N+]([O-])c1ccc2nc(NCCCO)nc(-c3ccccc3)c2c1,-22.7%
14,Cc1ccc2cc(C#N)c(N3CCN(C(=O)c4cccs4)CC3)nc2c1,-34.2%
15,Cc1cccc(NC(=O)CSc2ccc3nnc(-c4cccnc4)n3n2)c1,-30.1%
16,CCCCCN=CC1=C(O)CC(c2ccccc2)CC1=O (stereo not shown),-6.98%
17,O=C(CCc1nc2ccccc2[nH]1)NCc1ccc2c(c1)OCO2,-38.1%
18,Cn1nc(C(C)(C)C)cc1NC(=O)Nc1ccc(F)cc1F,5.93%
19,CCCOc1cccc(C(=O)N2CCN(C(=O)C3CCCO3)CC2)c1 (stereo not shown),7.15%
20,O=C(COC(=O)CNC(=O)c1ccccc1Cl)Nc1ncc(C(F)(F)F)cc1Cl,-1.76%
21,NNC(=O)c1cccc(S(=O)(=O)Nc2cccc(C(F)(F)F)c2)c1,1.4%

row,SMILES,"hERG current change (%, negative = inhibition) at 10uM"
1,CC1CCCN(S(=O)(=O)c2csc(C(N)=O)c2)C1 (stereo not shown),15.2%
2,CN(CCC1CCOCC1)C(=O)C1CCC(=O)N(CCc2ccc(Cl)cc2)C1 (stereo not shown),-62%
3,Cc1ccc(NC(=O)C(C)Oc2ccccc2)cc1S(=O)(=O)N1CCCCCC1 (stereo not shown),-7.7%
4,COc1ccc(Br)cc1/C=N/NC(=O)C(c1ccncc1)N1CCOCC1 (stereo not shown),7.87%
5,OCC[C@@H]1C[C@@H](O)[C@H](O)[C@@]2(CCCO2)O1,6.76%
6,CC(O)CNC(=O)C1CCN(Cc2ccc(OCc3ccccc3)cc2)CC1.O=C(O)C(=O)O (stereo not shown),-33.2%
7,CCOC(=O)C1=NN(c2ccc(Cl)cc2)C(c2ccccc2)CC1=O (stereo not shown),-5.12%
8,CN1CCN(/N=C/c2c(O)n(CCC3=CCCCC3)c(=S)[nH]c2=O)CC1,-64.9%
9,Cc1nc(N2CCN(C(=O)COc3ccccc3)CC2)c2c(C)c(C)sc2n1.Cl,-69.3%
10,CN(CC(=O)NCc1ccc(Cl)cc1)S(=O)(=O)c1cccc2nsnc12,-52.5%
11,Cc1ccccc1Nc1nc(N)nc(CN2CCN(Cc3ccc4c(c3)OCO4)CC2)n1,-68%
12,COc1cc(C)ccc1OCCCCNCc1ccccc1.O=C(O)C(=O)O,-0.752%
13,O=C(CCC(=O)N1CCOc2ccc(Cl)cc21)NCCCN1CCOCC1,6.57%
14,O=C(Cc1ccccc1)N1CCN(S(=O)(=O)c2cccc([N+](=O)[O-])c2)CC1,-22.2%
15,CCN(CC)CCn1c(NC(=O)c2ccc(Cl)cc2)nc2ccccc21,-31.5%
16,Cc1ccc(-c2ccc(CCC(=O)O)o2)cc1,14.5%
17,Cc1ccc(S(=O)(=O)CCC(=O)N2CCN(c3ccc(Cl)cc3)CC2)cc1,-23.8%
18,CS(=O)(=O)N(CC(=O)N1CCCC1)c1ccc(OCc2ccccc2)cc1,-15.7%
19,CC(=O)NCC(=O)OCc1ccc([N+](=O)[O-])cc1,3.26%
20,COc1cccc(Nc2cc(C)nc3nc(C)nn23)c1,-12.8%
21,O=C(c1cn(-c2ccccc2)nc1-c1cccnc1)N1CCN(S(=O)(=O)c2ccccc2F)CC1,-70.5%

row,SMILES,"hERG current change (%, negative = inhibition) at 10uM"
1,COc1cccc(-n2c(C)n[nH]c2=O)c1,14.1%
2,CC1(C)Cc2c(C#N)c(NCCO)nc(-c3ccco3)c2CO1,-4.23%
3,COc1ccccc1N1CCN(C2CC(=O)N(c3ccc(F)cc3)C2=O)CC1 (stereo not shown),0.313%
4,O=C(NCc1c(O)ccc2ccccc12)c1ccccc1,12%
5,Cl.O=C(c1ccco1)N1CCN(C(c2ccccc2Cl)c2nnnn2CC2CCCO2)CC1 (stereo not shown),-12.3%
6,O=C(NC(=S)Nc1ccc2oc(=O)ccc2c1)c1cccc(Cl)c1,4.11%
7,Cc1noc(C)c1C(=O)OCC(=O)c1cc(C)n(Cc2ccccc2Cl)c1C,-7.65%
8,CN1N=C(C(=O)N2CCc3c([nH]c4ccccc34)C2c2c(F)cccc2Cl)CCC1=O (stereo not shown),-97.3%
9,O=C(Cc1ccccc1)NCCC1=CCCCC1,9.32%
10,CC(C)C(=O)Nc1nnc(SCc2cccc(F)c2)s1,-8.88%
11,O=C(NCc1ccco1)c1ccc(N2CCCC2=O)cc1,4.3%
12,O=S(=O)(Nc1cccc(-n2cnnn2)c1)c1ccccc1C(F)(F)F,12%
13,CN(CC(=O)Nc1ccc(N2CCOCC2)cc1)CC(=O)Nc1ccc(N2CCOCC2)cc1,6.39%
14,CCN(CC)c1ccc2cc(C(N)=O)c(=N)oc2c1,-58.5%
15,CC(C)=C(NC(=O)c1ccccc1)C(=O)NCCc1nc2ccccc2[nH]1,9.91%
16,Cc1cc(C)cc(NC(=O)C2CCCN(S(=O)(=O)c3c(C)noc3C)C2)c1 (stereo not shown),-4.34%
17,CN(Cc1cn(-c2ccccc2)nc1-c1ccc2c(c1)OCO2)Cc1nccn1C,-16.1%
18,CC(=O)c1c(C)[nH]c(C(=O)CSc2nc3ccccc3c(=O)n2CCCN2CCOCC2)c1C,-15.5%
19,CCOC(=O)C1CCN(c2nc3ccccc3nc2C(C#N)C(=O)OCCOC)CC1 (stereo not shown),-27.4%

# Reference: paper PMC4336329 (PLoS ONE, 2015)
